Experimental data published in PubChem BioAssay (EPA / NIEHS).
The source made the active and inactive calls. Rule for the calls: active = hit-call score of the fitted dose curve at least 0.9, where 1 is the maximum; inactive = score below 0.9.

The molecules below were run on Transforming growth factor beta 1 (TGFb1), TGFB1 (gene 7040) (assay: BSK_BE3C_TGFb1: BioMAP Diversity Plus: BE3C Assay for Transforming growth factor beta 1 (TGFb1) Biomarker Activity (AID 2283036)). Conditions: primary human bronchial epithelial cells; actives raise or lower the signal.
Method: BSK_BE3C is a cell-based, multiplexed-readout assay that uses bronchial epithelial cell, a human lung primary cell, with measurements taken at 24 hours after chemical dosing in a 96-well plate.BSK_BE3C_TGFb1 is an assay component measured in the BSK_BE3C assay. It measures TGF-b1 antibody related to regulation of gene expression using ELISA technology.Data from the assay component BSK_BE3C_TGFb1 was analyzed into 1 assay endpoint. This assay endpoint, BSK_BE3C_TGFb1, was analyzed with bidirectional fitting relative to DMSO as the negative control and baseline of activity. Using a type of binding reporter, gain or loss-of-signal activity can be used to understand changes in the signaling as they relate to the gene TGFB1. Furthermore, this assay endpoint can be referred to as a primary readout, because this assay has produced multiple assay endpoints where this one serves a signaling function. To generalize the intended target to other relatable targets, this assay endpoint is annotated to the growth factor intended target family, where the subfamily is transforming growth factor beta.
The levels of cell surface (or secreted, indicated by the prefix "s") biomarker endpoints were measured by ELISA. Overt cytotoxicity to cells in confluent adherent cultures (all systems other than the BT system) was assessed by measuring total protein levels using sulforhodamine B (SRB) staining in parallel cultures at the time of biomarker measurements, indicated as SRB endpoints. For proliferation assays for adherent cell types, individual cell types are cultured at sub-confluence and relative cell numbers quantified by SRB staining at time points optimized for each system (48 h: 3C and CASM3C systems; 72 h: BT and HDF3CGF systems; 96 h: SAg system). SRB was performed by staining cells with 0.1% SRB after fixation with 10% TCA and reading wells at 560 nm.Viability and proliferation of PBMC (T cells) was quantified by Alamar Blue reduction for the SAg and BT systems. For PBMC viability (referred to as PBMC Cytotoxicity within the assay endpoint names), cells were plated (75,000/well in a 96-well plate) and then chemical samples added for 1 h before addition of activators, SEB and TSST-1 (20 ng/mL final concentration each). Cells were incubated for 90 h. Then, Alamar Blue (20 uL/well) (Invitrogen, Cat DAL1100) was added for 6 h, and the plates were read with a fluorescence microplate reader at 546/580 nm (excitation/emission). For PBMC proliferation, cells were plated and activated as above but incubated for only 16 h prior to addition of Alamar Blue. Plates were read after 6 h.
Cc1cc(Cl)ccc1N was tested, and the outcome was “inactive”.
With Oc1c(Br)cc(Br)cc1Br the outcome was “inactive”.
For O=[N+]([O-])c1cccc2ccccc12, the outcome was “inactive”.
CCOC(=O)C(SP(=S)(OC)OC)c1ccccc1 (stereo not given) was tested, and the outcome was “inactive”.
With CN(C)C(=S)S the AC50 was 20 µM (active).
With Cc1cc(C)cc(C)c1 the outcome was “inactive”.
O=S(=O)(c1ccc(Cl)cc1)c1cc(Cl)c(Cl)cc1Cl was tested, and the outcome was “inactive”.
CC(C)O.CC(C)O.OCCN(CCO)CCO.OCCN(CCO)CCO.[Ti] was tested, and the outcome was “inactive”.
With Oc1cc(Cl)c(Cl)cc1Cl the outcome was “inactive”.
In the case of Cc1cccc(OP(=O)(Oc2cccc(C)c2)Oc2cccc(C)c2)c1, the outcome is reported as “inactive”.
With O=C(N[C@H]1CN2CCC1CC2)c1ccc2c(c1)OCCO2 the outcome was “inactive”.
With O=S(=O)(C(Cl)(Cl)Cl)C(Cl)(Cl)Cl the AC50 was 9.08 µM (active).
c1ccc2sc(SNC3CCCCC3)nc2c1 was tested, and the outcome was “inactive”.
For Cc1c([N+](=O)[O-])c(C)c([N+](=O)[O-])c(C(C)(C)C)c1[N+](=O)[O-], the outcome was “inactive”.
CCN(CC)C(=O)C(Cl)=C(C)OP(=O)(OC)OC was tested, and the outcome was “inactive”.
O=C1C=CC(=O)c2ccccc21 was tested, and the AC50 was 2.26 µM (active).
In the case of NC(=O)CCl, the outcome is reported as “inactive”.
In the case of CCOP(=S)(OCC)OP(=S)(OCC)OCC, the outcome is reported as “inactive”.
For Clc1cccc(Cl)c1Cl, the outcome was “inactive”.
For COCC(=O)N(c1c(C)cccc1C)[C@H](C)C(=O)OC, the outcome was “inactive”.
With Cc1cc(Cl)ccc1OC(C)C(=O)O (stereo not given) the outcome was “inactive”.
In the case of CC1(C)[C@H](C(=O)O[C@H](C#N)c2cccc(Oc3ccccc3)c2)[C@@H]1/C=C(\Cl)C(F)(F)F, the outcome is reported as “inactive”.
In the case of CC(C)(C)c1cc([N+](=O)[O-])cc(C(C)(C)C)c1O, the outcome is reported as “inactive”.
For O=C(O)COc1cc(Cl)c(Cl)cc1Cl, the outcome was “inactive”.
With Cc1ccccc1OP(=O)(Oc1ccccc1C)Oc1ccccc1C the AC50 was 11.4 µM (active).
With OC(Cc1ccccc1Cl)(Cn1cncn1)C1(Cl)CC1 (stereo not given) the outcome was “inactive”.
In the case of C=CC(Cl)CCl (stereo not given), the outcome is reported as “inactive”.
With CCCCCCCCCCCCc1cccc(S(=O)(=O)O)c1 the AC50 was 5.79 µM (active).
In the case of CC(C)=CC1C(C(=O)OCc2cccc(Oc3ccccc3)c2)C1(C)C (stereo not given), the outcome is reported as “inactive”.
With C#CCOC(=O)/C=C(C)/C=C/CC(C)CCCC(C)C (stereo not given) the outcome was “inactive”.
For CCOP(=O)(OCC)SCCSCC, the outcome was “inactive”.
In the case of OCCN(CCO)CCO, the outcome is reported as “inactive”.
With Clc1cccc(Cl)c1 the outcome was “inactive”.
With Oc1cccc(-c2ccccc2)c1 the outcome was “inactive”.
For CC(C)(COCC1CO1)COCC1CO1 (stereo not given), the outcome was “inactive”.
O=C(O)C1(c2ccc3c(c2)OC[C@H](Cc2ccc(-c4ccccc4)cc2)[C@H]3O)CCCC1 was tested, and the AC50 was 13 µM (active).
Cc1ccc(OP(=O)(Oc2ccc(C)cc2C)Oc2ccc(C)cc2C)c(C)c1 was tested, and the outcome was “inactive”.
With Cc1ccccc1OP(=O)(Oc1ccccc1)Oc1ccccc1 the outcome was “inactive”.
In the case of O=c1oc2ccccc2c(O)c1C(CC(O)c1ccc(-c2ccc(Br)cc2)cc1)c1ccccc1 (stereo not given), the AC50 is reported as 0.144 µM (active).
In the case of O=C(CCl)NCO, the outcome is reported as “inactive”.
